Most compounds without a hit are left out; they make up all but 1.3% or so of the library.
NCOA1 inh – SRC1 coactivator transcriptional activity inhibitors, primary screen, cell-based, luminescence | HEK293 GAL4-SRC1 luciferase reporter | Nuclear receptor coactivator 1 (Homo sapiens), Q15788 | inhibition, % at 3.6 µM | hit rate 0.12% among 360,000;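 active = inhibition above the campaign mean plus 3 SD, with each screening campaign given its own cutoff, cut at about 60% in these data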;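 also: 0% = DMSO treated cells and 100% = gossypol at 36 µM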
NR5A2 inv ag – LRH-1 (NR5A2) inverse agonists, primary screen, cell-based, luminescence, HEK293T, StAR-luciferase reporter | Nuclear receptor subfamily 5 group A member 2 (Homo sapiens), O00482 | LRH-1 transfected, 24 h | inhibition, % at 3.6 µM | hit rate 0.13% among 360,000 | AID 602396, 2012;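 active = inhibition above the mean inhibition of all tested compounds plus 3 SD, cut at about 73% in these data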;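 also: 0% = DMSO wells and 100% = reporter-only cells lacking LRH-1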
Target sequence (O00482 whole entry, looked up): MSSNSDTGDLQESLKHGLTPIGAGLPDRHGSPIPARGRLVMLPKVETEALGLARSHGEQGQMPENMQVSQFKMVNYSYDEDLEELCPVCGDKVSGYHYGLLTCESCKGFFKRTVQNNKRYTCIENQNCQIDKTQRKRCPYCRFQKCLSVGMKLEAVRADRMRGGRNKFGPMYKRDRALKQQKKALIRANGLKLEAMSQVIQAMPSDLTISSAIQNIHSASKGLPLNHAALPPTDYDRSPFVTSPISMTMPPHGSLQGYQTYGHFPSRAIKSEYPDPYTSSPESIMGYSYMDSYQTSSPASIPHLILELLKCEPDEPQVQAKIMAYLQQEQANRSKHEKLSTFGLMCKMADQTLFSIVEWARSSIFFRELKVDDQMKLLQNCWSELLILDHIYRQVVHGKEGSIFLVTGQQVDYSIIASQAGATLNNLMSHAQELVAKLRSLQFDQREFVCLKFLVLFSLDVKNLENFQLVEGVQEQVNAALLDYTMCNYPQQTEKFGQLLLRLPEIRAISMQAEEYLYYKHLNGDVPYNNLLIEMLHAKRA
COUP-TFII inh – NR2F2 transcriptional activity inhibitors, primary screen, cell-based, luciferase reporter, HEK293T, luminescence; COUP transcription factor 2 (Homo sapiens), P24468; HEK293T NGFI-A luciferase reporter; inhibition, % at 8.6 µM; hit rate 0.7% among 370,000; AID 686940, 2013;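 active = inhibition above a per-plate cutoff, mean inhibition of test wells between control levels plus 3 SD, cut at about 38% in these data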;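 also: cells cotransfected with COUP-TFII expression vector driving the NGFI-A reporter; 0% = median of COUP-TF2 test wells and 100% = reporter-only cells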
SRC3 inh – SRC3 coactivator transcriptional activity inhibitors, primary screen, cell-based, luminescence | Nuclear receptor coactivator 3 (Homo sapiens), Q9Y6Q9 | HEK293 GAL4-SRC3 luciferase reporter | inhibition, % at 3.6 µM | hit rate 0.17% among 360,000 | AID 588352, 2011;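 active = inhibition above a per-campaign cutoff, the mean of all compounds plus 3 SD, cut at about 60% in these data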;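 also: 0% = DMSO-treated cells and 100% = gossypol-treated cells at 36 µM; higher means less SRC3-driven luciferase light from the GAL4 reporter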
SRC2 inh – inhibition of GAL4-SRC2 driven luciferase reporter, primary screen, SRC2 inhibitor project, cell-based, luminescence. Nuclear receptor coactivator 2 (Homo sapiens), Q15596. HEK293 GAL4-SRC2 luciferase reporter. inhibition, % at 9 µM. hit rate 0.17% among 370,000;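 active = inhibition above the mean inhibition of all tested compounds plus 3 SD, set per campaign, cut at about 52% in these data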;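 also: 0% = DMSO treated cells and 100% = cells given Gossypol at 36 µM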
Gli-Sufu block – Gli-Sufu pathway antagonists, primary screen, luciferase luminescence, Sufu-KO-LIGHT cells, uHTS; Sufu-KO-LIGHT fibroblasts, Gli luciferase reporter luminescence; inhibition, % at 5 µM; hit rate 0.74% among 340,000;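 active = inhibition above about 55%, limit read from the data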;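 also: 0% = DMSO-treated cells and 100% = wells with medium but no cells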
Gli-Sufu confirm – Gli-SUFU pathway antagonists, confirmation, single concentration, luciferase luminescence, Sufu-KO-LIGHT cells; shares compounds with Gli-Sufu block; Gli luciferase reporter; inhibition, % at 5 µM; hit rate 40% among 2,500;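 active = mean inhibition at 5 µM reaching about 45%, limit read from the data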;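 also: plate controls were DMSO-treated cells for no effect and wells lacking cells for full effect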
SufuKO cytotox – cytotoxicity in Sufu-KO-LIGHT cells, confirmation, cytotoxicity control for Gli-SUFU antagonist project, cell-based, ATP luminescence, single concentration; shares compounds with Gli-Sufu block; cytotoxicity, % at 5 µM; hit rate 32% among 2,500; AID 651994, 2013;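 active = mean cytotoxicity at 5 µM above about 25%, limit read from the data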;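 also: cells exposed to compound overnight for roughly 16 to 18 hours; plate controls were DMSO wells with cells for no effect and medium without cells for full effect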
Wnt3a cs – Wnt3a reporter signal inhibition, confirmation, counter-screen for Gli-SUFU antagonist project, Wnt-LIGHT cells, luminescence, single concentration. shares compounds with Gli-Sufu block. Wnt3a-driven luciferase reporter. inhibition, % at 6.25 µM. hit rate 20% among 2,500. AID 651995, 2013;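 active = mean inhibition above about 25%, limit read from the data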
Gal4-VP16 ctr – Gal4-VP16 luciferase reporter inhibitors, counter-screen for COUP-TFII antagonist project, cell-based, luminescence, HEK293; shares compounds with COUP-TFII inh; inhibition, % at 8.5 µM; hit rate 25% among 2,500; AID 687007, 2013; in the data active = inhibition above about 13%
NR2F2 inh conf – NR2F2 transcriptional activity inhibitors, confirmation, cell-based, luciferase reporter, HEK293, triplicate | hit rate 45% among 2,500 | inhibition, % at 8.5 µM | AID 687008, 2013 | HEK293 NGFI-A luciferase reporter, luminescence | shares compounds with COUP-TFII inh;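 active = mean inhibition over three repeats above a set limit taken from the earlier primary screen, cut at about 38% in these data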;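 also: 100% = cells given the luciferase reporter alone without the COUP-TF2 vector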
* hit, by the source's call; x = not tested or not shown; ! = a repeat was not active.

SMILES	NCOA1 inh	NR5A2 inv ag	COUP-TFII inh	SRC3 inh	SRC2 inh	Gli-Sufu block	Gli-Sufu confirm	SufuKO cytotox	Wnt3a cs	Gal4-VP16 ctr	NR2F2 inh conf
Cc1cc(-c2nnc3n2N=C(c2ccc(-c4ccccc4)cc2)CS3)n[nH]1	-2.0	16.1	-17.2	-16.4	-21.0	14.8	x	x	x	x	x
CC(=O)Nc1ccc(SCC(=O)c2cc(C)n(-c3ccccc3)c2C)cc1	37.8	7.6	54.2*	47.5	25.7	51.4	70.2*	6.2	77.4*	22.9*	40.4*
COc1cc(C=Nn2c(-c3cc(-c4ccccc4)n[nH]3)n[nH]c2=S)ccc1OC(C)=O	x	x	-34.6	x	-29.0	x	x	x	x	x	x
CC(=O)N1CCN(c2ccc(N3CCN(Cc4ccccc4)[C@@H](C)C3)c(C)c2)[C@H](C)C1	x	x	11.2	x	-0.7	x	x	x	x	x	x
Cc1ccc(NC(=O)C2CCN(c3ncccn3)CC2)cc1C	x	x	18.6	x	-14.8	x	x	x	x	x	x
COc1ccccc1-n1c(-c2ccccc2)c[n+]2c1CCc1ccccc1-2	50.7	66.1	70.6*	74.0*!	6.2	80.7*	87.4*	24.5	31.9*	18.5*!	63.2*
COc1ccc(N2CCc3c(C)nc4c(OC)cc(OC)cc4c32)c(OC)c1	10.2	18.1	-8.9	31.2	-15.2	31.3	x	x	x	x	x
COC(=O)[C@]12C[C@H](CC(=O)NCc3ccc(OC)c(OC)c3)C(=O)N(Cc3cccc4ccccc34)C1=C[C@H](C(C)(C)C)O[C@@H]2C	x	x	0.7	x	10.2	x	x	x	x	x	x
Cn1c(-c2ccccn2)[n+](C)c2ccccc21	-18.3	6.8	14.6	15.9	30.5	3.2	x	x	x	x	x
CCOc1ccc(-c2c[n+]3c(n2-c2ccccc2)CCCCC3)cc1	24.3	50.8	56.4*	37.6	28.4	87.8*	87.8*	39.3*	20.5	5.6	44.0*
CC(=O)Nc1ccc(N2C(=O)CSC2c2ccc(F)cc2)cc1 (centres undefined)	-2.3	-3.8	-5.5	4.8	-11.0	0.7	x	x	x	x	x
O=C(NC1CCN(Cc2ccccc2)CC1)c1ccc2c(c1)[nH]c(=O)n2Cc1ccc(F)cc1	-8.2	18.8	64.4*	20.3	-1.2	52.9	28.0	20.6	17.1	2.8	34.0
CCN(CC)S(=O)(=O)c1ccc(N2CCN(c3ccccc3OC)CC2)c(N)c1	4.7	16.0	48.4*	11.9	17.7	65.5*	77.7*	27.7*	31.5*	5.8	22.3
Cc1cc(OC[C@@H](O)CN2CCC(C(O)(c3ccccc3)c3ccccc3)CC2)ccc1Br	x	x	-10.5	x	1.6	x	x	x	x	x	x
C[C@H]1COc2cc(Br)ccc2S(=O)(=O)N1Cc1cn(Cc2ccco2)nn1	x	x	5.0	x	3.5	x	x	x	x	x	x
O=C(NCCc1cccc(Cl)c1)c1ccc(OC2CCN(Cc3ccccn3)CC2)cc1	50.6	29.0	61.1*	28.4	37.4	52.3	49.9*	15.1	9.5	-38.0	40.1*
Cc1ccc(/C=C2\SC(=S)N(c3cccnc3)C2=O)o1	6.0	7.7	-1.3	-8.8	-11.7	12.1	x	x	x	x	x
CCc1nc(C)cn1S(=O)(=O)c1cc(C)c(OC)c(C)c1C	-2.9	-5.0	48.9*	14.3	23.7	59.9*	52.3*	29.8*	54.7*	7.4	39.8*
Cn1nc(C(C)(C)C)cc1C(=O)NCc1ccc2c(c1)OCO2	6.6	41.5	59.9*	15.4	15.1	68.0*	68.2*	30.2*	42.9*	-6.5	50.2*
CCc1ccc(OC)c(S(=O)(=O)Nc2ccc(Cc3ccncc3)cc2)c1	22.1	23.3	63.6*	25.4	23.0	57.0*	58.4*	44.3*	28.8*	4.4	36.1
CCCC1Oc2ccccc2C(=O)N(CC(=O)c2ccc3c(c2)OCCO3)C1=O (centres undefined)	-2.0	3.7	-17.8	-56.2	-22.9	-48.4	x	x	x	x	x
CC1=CC(C)(C)Nc2ccc(OC(=O)c3cccnc3)cc21	-4.3	22.4	8.7	-8.5	38.8	5.0	x	x	x	x	x
O=C(OCC12CC3CC(CC(C3)C1)C2)c1ccc(NCc2cc(O)ccc2O)cc1	18.3	65.1	79.7*	72.7*	84.6*	78.0*	68.3*	37.6*	65.9*	78.9*	99.4*
O=C(c1cccc(S(=O)(=O)N2CCN(c3ccc(F)cc3)CC2)c1)N1CCCC(C(F)(F)F)C1 (centres undefined)	20.4	36.2	63.0*	20.3	26.7	56.6*	62.3*	34.1*	6.7	-3.7	44.5*
Cc1nc(NCCc2ccc(S(N)(=O)=O)cc2)c2c(C)c(C)sc2n1	7.3	38.1	48.0*	26.9	-0.1	62.8*	58.5*	38.9*	24.9	0.0	17.4
SMILES	NCOA1 inh	NR5A2 inv ag	COUP-TFII inh	SRC3 inh	SRC2 inh	Gli-Sufu block	Gli-Sufu confirm	SufuKO cytotox	Wnt3a cs	Gal4-VP16 ctr	NR2F2 inh conf
N=c1c2c(n(Cc3ccc(Cl)cc3)c3c1CCC3)CCC2	48.4	91.9*	66.9*	69.6*	1.7	79.5*	81.8*	25.2*	47.7*	4.0	46.2*
Cc1nc2cc(N3CCN(C)CC3)c(NC(=O)Cc3ccccc3)cc2c(=O)n1Cc1ccccc1	28.6	20.5	48.8*	44.8	46.1	54.0	49.1*	9.6	-13.9	-0.7	15.3
O=C1/C(=C/c2cccnc2)CCc2c1[nH]c1ccccc21	9.5	-115.1	15.1	0.2	6.4	-21.6	x	x	x	x	x
Cn1cc(CNCc2ccc(OC(F)(F)F)cc2)c(-c2ccc3c(c2)OCCO3)n1	-0.3	27.1	48.1*	23.5	13.0	60.1*	62.5*	35.8*	26.4*	7.2	39.7*
COC(=O)[C@]12C[C@H](CC(=O)NCCCN3CCCC3=O)C(=O)N(Cc3cccc4ccccc34)C1=C[C@H](C(C)(C)C)O[C@@H]2C	x	x	2.3	x	-8.8	x	x	x	x	x	x
Fc1ccc(-n2nnnc2-c2cnc(-c3cccs3)nc2C(F)(F)F)cc1	30.4	5.2	52.9*	25.9	28.2	51.3	56.1*	30.6*	-13.1	8.7	38.5*
O=C(c1ccc(Cl)cc1)N1CCC(Oc2cccnc2)CC1	x	x	19.5	x	-2.1	x	x	x	x	x	x
